Laboratory results: paper PMC6792352, “Limited Chemical Structural Diversity Found to Modulate Thyroid Hormone Receptor in the Tox21 Chemical Library” (Environmental Health Perspectives, 2019)
Counter-ions that a name gives are not always drawn.

The compounds below were run on thyroid hormone receptor (endogenous TRα and TRβ). Conditions: antagonist mode, 1 nM T3, no GH3 cytotoxicity hit, read-out: Average AC50 (uM) GH3-TRE-Antag.
Design: species or system GH3-TRE-Luc (rat pituitary); GH3-TRE-Luc luciferase reporter, antagonist mode against 1 nM T3, loss of signal, qHTS

| SMILES | AC50 [µM] |
| --- | --- |
| CC(=O)[C@H]1CC[C@H]2[C@@H]3CC[C@@H]4C[C@H](O)CC[C@]4(C)[C@H]3CC[C@]12C [Eltanolone] | 13.6 |
| C[C@H](CN1CCOCC1)C(C(=O)N1CCCC1)(c1ccccc1)c1ccccc1 [Dextromoramide tartrate] | 56.7 |
| CNC(=O)Oc1cccc(N=CN(C)C)c1 [Formetanate hydrochloride] | 70.8 |
| C[C@]12CC[C@H]3[C@@H](CCC4=CC(=O)CC[C@@]43C)[C@@H]1CC[C@@H]2O [Testosterone] | 59 |
| CCOP(=S)(OCC)SC(CCl)N1C(=O)c2ccccc2C1=O (centres unmarked) [Dialifor] | > 90 |
| COP(=S)(OC)Oc1ccc([N+](=O)[O-])cc1Cl [Dicapthon] | 79 |
| COc1cc(CC(C)N)cc2c1OCO2 (centres unmarked) [1-(7-Methoxy-1,3-benzodioxol-5-yl)propan-2-amine hydrochloride] | 48.3 |
| OC(c1ccccc1)(c1ccccc1)C1CCNCC1 [Azacyclonol] | 10.4 |
| C[C@]12C=CC(=O)C=C1CC[C@@H]1[C@@H]2CC[C@@]2(C)[C@H]1CC[C@]2(C)O [Methandrostenolone] | 34.4 |
| CNC(=O)Oc1ccccc1C(=O)Nc1ccccc1 [Anilamate] | > 50 |
| Cn1c(-c2ccccc2)cc(-c2ccccc2)[n+]1C [Difenzoquat metilsulfate] | 68.7 |
| CNP(=O)(OC)Oc1ccc(C(C)(C)C)cc1Cl (centres unmarked) [Crufomate] | 52.9 |
| CC(C)NC(C)Cc1ccc(I)cc1 (centres unmarked) [Iofetamine hydrochloride] | 22.3 |
| CC(C)(N)Cc1ccc(Cl)cc1 [Chlorphentermine hydrochloride] | 39.2 |
| ClC1(Cl)C2(Cl)C3(Cl)C4(Cl)C(Cl)(Cl)C5(Cl)C3(Cl)C1(Cl)C5(Cl)C24Cl (centres unmarked) [Mirex] | > 90 |
| O=C(O)C(F)(F)C(F)(F)C(F)(F)C(F)(F)C(F)(F)C(F)(F)C(F)(F)F [Ammonium perfluorooctanoate] | 77.1 |

| SMILES | AC50 [µM] |
| --- | --- |
| C[C@]12CC[C@H]3[C@@H](CCC4=CC(=O)CC[C@@]43C)[C@@H]1CC[C@@H]2OC(=O)CCc1ccccc1 [Testosterone 17-phenylpropionate] | 30 |
| C[C@]12CCC(=O)C=C1CC[C@@H]1[C@@H]2CC[C@@]2(C)[C@H]1CC[C@]2(C)O [17-Methyltestosterone] | 46 |
| CCC1COC(Cn2cncn2)(c2ccc(Cl)cc2Cl)O1 (centres unmarked) [Etaconazole] | 36.8 |
| CCOP(=S)(OCC)SCn1nnc2ccccc2c1=O [Azinphos-ethyl] | > 90 |
| CC(C)=CCN1CC[C@]2(C)c3cc(O)ccc3C[C@H]1[C@H]2C [(+)-Pentazocine succinate] | 37.2 |
| Clc1cc(Cl)c(-c2cc(Cl)c(Cl)cc2Cl)cc1Cl [2,2',4,4',5,5'-Hexachlorobiphenyl] | 35.4 |
| CC[C@@H](O)C(C[C@@H](C)N(C)C)(c1ccccc1)c1ccccc1 [(+)-alpha-Methadol hydrochloride] | 55.7 |
| CCOP(=S)(OCC)Oc1ccc2c(C)c(Cl)c(=O)oc2c1 [Coumaphos] | > 50 |
| C[C@]12CCC(=O)C=C1CC[C@@H]1[C@@H]2CC[C@]2(C)C(=O)CC[C@@H]12 [4-Androstene-3,17-dione] | > 50 |
| COc1ccc2c(c1)[C@]13CCCC[C@@H]1[C@H](C2)N(C)CC3 [Dextromethorphan hydrobromide monohydrate] | 21.1 |
| CC(C)(C)c1ccccc1OP(=O)(Oc1ccccc1)Oc1ccccc1 [tert-Butylphenyl diphenyl phosphate] | 88.4 |
| O=C(Nc1ccccc1)Nc1cnns1 [Thidiazuron] | 76.7 |
| O=C1C(=O)c2cccc3cccc1c23 [Acenaphthenequinone] | 76.1 |
| Nc1ccc(-c2ccccc2)cc1 [4-Biphenylamine hydrochloride] | 76.8 |
| COP(=O)(OC)O/C(=C\Cl)c1cc(Cl)c(Cl)cc1Cl [Z-Tetrachlorvinphos] | 37.7 |
| CCOP(=S)(OCC)SCSC(C)(C)C [Terbufos] | 85 |
